Laboratory results: PMC5700166

Columns and labels:
Test in all cases: protein-binding microarray (PBM); PBM: ~300 nM protein, 6 mM HEPES pH 7.8, 80 mM KCl, 0.5 mM EDTA, 0.5 mM EGTA, 6% glycerol, 35 ng/ul poly-dIdC, 1% milk, 1 h, room temperature; Ap Aiptasia and Nv Nematostella (sea anemones) / Co Capsaspora / Aq Amphimedon (sponge) / Dm Drosophila / Hu human; RHD is the Rel homology domain; high values mean tight binding
Conditions in all cases: dsDNA, one strand shown
GST-Ap-NF-kB RHD = target: T1, GST-Ap-NF-kB RHD (Exaiptasia pallida (Aiptasia), UniProt A0A913YAJ5 2-422)
T1 sequence: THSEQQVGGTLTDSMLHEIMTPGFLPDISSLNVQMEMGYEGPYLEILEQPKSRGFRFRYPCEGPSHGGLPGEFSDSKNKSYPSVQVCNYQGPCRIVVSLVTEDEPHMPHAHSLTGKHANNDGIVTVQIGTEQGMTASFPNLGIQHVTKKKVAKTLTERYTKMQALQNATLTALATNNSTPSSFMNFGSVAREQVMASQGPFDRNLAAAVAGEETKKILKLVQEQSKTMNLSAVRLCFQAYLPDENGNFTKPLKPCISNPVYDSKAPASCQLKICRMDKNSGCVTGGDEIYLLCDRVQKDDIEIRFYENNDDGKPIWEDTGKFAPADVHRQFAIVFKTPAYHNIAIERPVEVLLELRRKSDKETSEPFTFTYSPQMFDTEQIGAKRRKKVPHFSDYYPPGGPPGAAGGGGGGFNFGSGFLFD

[1] = target: T2, GST-Nv-NF-kB (Cys allele) (Nematostella vectensis, UniProt E5G601 2-411)
T2 sequence: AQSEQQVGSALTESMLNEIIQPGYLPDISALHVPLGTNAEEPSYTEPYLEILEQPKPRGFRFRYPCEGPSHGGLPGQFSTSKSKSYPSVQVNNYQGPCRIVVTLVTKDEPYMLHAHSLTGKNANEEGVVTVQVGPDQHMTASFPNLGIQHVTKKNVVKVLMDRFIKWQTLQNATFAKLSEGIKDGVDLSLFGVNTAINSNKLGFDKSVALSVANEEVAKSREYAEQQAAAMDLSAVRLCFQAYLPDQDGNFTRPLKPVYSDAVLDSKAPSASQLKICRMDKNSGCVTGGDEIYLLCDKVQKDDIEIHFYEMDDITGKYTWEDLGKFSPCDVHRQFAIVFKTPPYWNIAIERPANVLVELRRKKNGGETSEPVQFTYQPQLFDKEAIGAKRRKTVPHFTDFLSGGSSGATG

GST-Dm-Relish = target: T3, GST-Dm-Relish (Drosophila melanogaster, UniProt Q94527 99-473)
T3 sequence: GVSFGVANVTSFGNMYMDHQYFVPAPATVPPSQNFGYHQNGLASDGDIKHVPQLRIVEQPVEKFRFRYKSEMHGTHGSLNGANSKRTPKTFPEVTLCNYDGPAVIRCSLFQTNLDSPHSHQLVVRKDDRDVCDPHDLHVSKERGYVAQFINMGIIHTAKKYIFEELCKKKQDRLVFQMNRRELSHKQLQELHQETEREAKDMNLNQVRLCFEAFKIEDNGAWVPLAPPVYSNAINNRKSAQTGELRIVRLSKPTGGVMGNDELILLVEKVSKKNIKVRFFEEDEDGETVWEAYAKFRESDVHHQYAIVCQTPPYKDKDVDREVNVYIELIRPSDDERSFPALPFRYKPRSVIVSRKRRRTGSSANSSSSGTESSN

GST-Aq-NF-kB = target: T4, GST-Aq-NF-kB (Amphimedon queenslandica, UniProt A9Y5G7 2-389)
T4 sequence: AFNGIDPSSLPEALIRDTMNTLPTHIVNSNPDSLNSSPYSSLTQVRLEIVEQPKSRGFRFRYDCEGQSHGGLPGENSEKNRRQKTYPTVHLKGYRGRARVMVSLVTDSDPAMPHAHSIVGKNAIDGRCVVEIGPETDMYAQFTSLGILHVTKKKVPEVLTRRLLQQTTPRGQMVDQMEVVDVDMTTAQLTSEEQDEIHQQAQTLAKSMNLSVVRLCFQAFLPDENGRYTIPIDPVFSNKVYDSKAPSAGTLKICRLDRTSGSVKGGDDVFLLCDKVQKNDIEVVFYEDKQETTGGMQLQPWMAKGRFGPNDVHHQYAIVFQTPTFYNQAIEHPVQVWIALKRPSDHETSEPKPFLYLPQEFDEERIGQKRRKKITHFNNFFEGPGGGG

CCGATTAACATCAAAAAATACCATGATGTTAATCGGGTCTTGATTCGCTTGACGCTGCTG
binding signal (GST-Ap-NF-kB RHD): 1.11 z-score | binding signal [1]: 1.58 z-score | binding signal (GST-Dm-Relish): 4.53 z-score | binding signal (GST-Aq-NF-kB): 2.23 z-score

CCGATTAACATCAAGGACTTCCCTGATGTTAATCGGGTCTTGATTCGCTTGACGCTGCTG
binding signal (GST-Ap-NF-kB RHD): 2.9 z-score | binding signal [1]: 3.39 z-score | binding signal (GST-Dm-Relish): 6.91 z-score | binding signal (GST-Aq-NF-kB): 5 z-score

CCGATTAACATCATGAAGACCCCTGATGTTAATCGGGTCTTGATTCGCTTGACGCTGCTG
binding signal (GST-Ap-NF-kB RHD): 2.6 z-score | binding signal [1]: 1.18 z-score | binding signal (GST-Dm-Relish): 1.35 z-score | binding signal (GST-Aq-NF-kB): 2.25 z-score

CCGATTAACATCAGGGCATTACCTGATGTTAATCGGGTCTTGATTCGCTTGACGCTGCTG
binding signal (GST-Ap-NF-kB RHD): 1.29 z-score | binding signal [1]: 1.87 z-score | binding signal (GST-Dm-Relish): 3.33 z-score | binding signal (GST-Aq-NF-kB): 4.51 z-score

CCGATTAACATCAATGGGTTTTCTGATGTTAATCGGGTCTTGATTCGCTTGACGCTGCTG
binding signal (GST-Ap-NF-kB RHD): 1.73 z-score | binding signal [1]: 1.21 z-score | binding signal (GST-Dm-Relish): 2.88 z-score | binding signal (GST-Aq-NF-kB): 1.85 z-score

CCGATTAACATCAGGGATTTTGATGATGTTAATCGGGTCTTGATTCGCTTGACGCTGCTG
binding signal (GST-Ap-NF-kB RHD): 3.17 z-score | binding signal [1]: 2.95 z-score | binding signal (GST-Dm-Relish): 4.91 z-score | binding signal (GST-Aq-NF-kB): 2.87 z-score

CCGATTAACATCAAGGAAAACCCTGATGTTAATCGGGTCTTGATTCGCTTGACGCTGCTG
binding signal (GST-Ap-NF-kB RHD): 2.67 z-score | binding signal [1]: 2.33 z-score | binding signal (GST-Dm-Relish): 4.56 z-score | binding signal (GST-Aq-NF-kB): 4.66 z-score

CCGATTAACATCACGGAAAGCCCTGATGTTAATCGGGTCTTGATTCGCTTGACGCTGCTG
binding signal (GST-Ap-NF-kB RHD): 1.02 z-score | binding signal [1]: 1 z-score | binding signal (GST-Dm-Relish): 2.9 z-score | binding signal (GST-Aq-NF-kB): 4.35 z-score

CCGATTAACATCAAAAAAGACCCTGATGTTAATCGGGTCTTGATTCGCTTGACGCTGCTG
binding signal (GST-Ap-NF-kB RHD): 2.93 z-score | binding signal [1]: 5.44 z-score | binding signal (GST-Dm-Relish): 6.91 z-score | binding signal (GST-Aq-NF-kB): 6.04 z-score

CCGATTAACATCAGGGGCTGTACTGATGTTAATCGGGTCTTGATTCGCTTGACGCTGCTG
binding signal (GST-Ap-NF-kB RHD): 2.83 z-score | binding signal [1]: 3.09 z-score | binding signal (GST-Dm-Relish): 3.56 z-score | binding signal (GST-Aq-NF-kB): 4.35 z-score

CCGATTAACATCAAAAAAATACCTGATGTTAATCGGGTCTTGATTCGCTTGACGCTGCTG
binding signal (GST-Ap-NF-kB RHD): 1.95 z-score | binding signal [1]: 2.83 z-score | binding signal (GST-Dm-Relish): 5.83 z-score | binding signal (GST-Aq-NF-kB): 3.53 z-score

CCGATTAACATCAGAAATCCCGATGATGTTAATCGGGTCTTGATTCGCTTGACGCTGCTG
binding signal (GST-Ap-NF-kB RHD): 3.14 z-score | binding signal [1]: 2.98 z-score | binding signal (GST-Dm-Relish): 3.98 z-score | binding signal (GST-Aq-NF-kB): 2.24 z-score

CCGATTAACATCAGGAAGGCCCCTGATGTTAATCGGGTCTTGATTCGCTTGACGCTGCTG
binding signal (GST-Ap-NF-kB RHD): 2.9 z-score | binding signal [1]: 2.69 z-score | binding signal (GST-Dm-Relish): 4.9 z-score | binding signal (GST-Aq-NF-kB): 5.3 z-score

CCGATTAACATCAGGAACATCCCTGATGTTAATCGGGTCTTGATTCGCTTGACGCTGCTG
binding signal (GST-Ap-NF-kB RHD): 1.46 z-score | binding signal [1]: 1.39 z-score | binding signal (GST-Dm-Relish): 1.9 z-score | binding signal (GST-Aq-NF-kB): 4.06 z-score

CCGATTAACATCAGAAAAAACCCTGATGTTAATCGGGTCTTGATTCGCTTGACGCTGCTG
binding signal (GST-Ap-NF-kB RHD): 3.95 z-score | binding signal [1]: 4.93 z-score | binding signal (GST-Dm-Relish): 6.15 z-score | binding signal (GST-Aq-NF-kB): 6.47 z-score

CCGATTAACATCAGGGACAGCCCTGATGTTAATCGGGTCTTGATTCGCTTGACGCTGCTG
binding signal (GST-Ap-NF-kB RHD): 3.43 z-score | binding signal [1]: 4.69 z-score | binding signal (GST-Dm-Relish): 2.23 z-score | binding signal (GST-Aq-NF-kB): 6.35 z-score

CCGATTAACATCAAGGGCTTCCCTGATGTTAATCGGGTCTTGATTCGCTTGACGCTGCTG
binding signal (GST-Ap-NF-kB RHD): 1.53 z-score | binding signal [1]: 1.82 z-score | binding signal (GST-Dm-Relish): 7.18 z-score | binding signal (GST-Aq-NF-kB): 3.85 z-score

CCGATTAACATCAGGAACGCCCCTGATGTTAATCGGGTCTTGATTCGCTTGACGCTGCTG
binding signal (GST-Ap-NF-kB RHD): 3.09 z-score | binding signal [1]: 3.22 z-score | binding signal (GST-Dm-Relish): 2.09 z-score | binding signal (GST-Aq-NF-kB): 5.42 z-score

CCGATTAACATCAGGCAAGTCCCTGATGTTAATCGGGTCTTGATTCGCTTGACGCTGCTG
binding signal (GST-Ap-NF-kB RHD): 3.63 z-score | binding signal [1]: 3.87 z-score | binding signal (GST-Dm-Relish): 2.41 z-score | binding signal (GST-Aq-NF-kB): 5.74 z-score

CCGATTAACATCAGGAAGACCCCTGATGTTAATCGGGTCTTGATTCGCTTGACGCTGCTG
binding signal (GST-Ap-NF-kB RHD): 3.9 z-score | binding signal [1]: 3.08 z-score | binding signal (GST-Dm-Relish): 3.8 z-score | binding signal (GST-Aq-NF-kB): 5.31 z-score

CCGATTAACATCAGGATATACCCTGATGTTAATCGGGTCTTGATTCGCTTGACGCTGCTG
binding signal (GST-Ap-NF-kB RHD): 2.02 z-score | binding signal [1]: 2.26 z-score | binding signal (GST-Dm-Relish): 2.67 z-score | binding signal (GST-Aq-NF-kB): 4.83 z-score

CCGATTAACATCAGGTAATCCCATGATGTTAATCGGGTCTTGATTCGCTTGACGCTGCTG
binding signal (GST-Ap-NF-kB RHD): 2.95 z-score | binding signal [1]: 1.6 z-score | binding signal (GST-Dm-Relish): 6.13 z-score | binding signal (GST-Aq-NF-kB): 3.49 z-score

CCGATTAACATCAGGAGATACCCTGATGTTAATCGGGTCTTGATTCGCTTGACGCTGCTG
binding signal (GST-Ap-NF-kB RHD): 3.04 z-score | binding signal [1]: 3.44 z-score | binding signal (GST-Dm-Relish): 3.18 z-score | binding signal (GST-Aq-NF-kB): 6.4 z-score

CCGATTAACATCAGGCAAATCCCTGATGTTAATCGGGTCTTGATTCGCTTGACGCTGCTG
binding signal (GST-Ap-NF-kB RHD): 1.95 z-score | binding signal [1]: 2.27 z-score | binding signal (GST-Dm-Relish): 1.36 z-score | binding signal (GST-Aq-NF-kB): 4.16 z-score

CCGATTAACATCAGAAATTTACCTGATGTTAATCGGGTCTTGATTCGCTTGACGCTGCTG
binding signal (GST-Ap-NF-kB RHD): 1.1 z-score | binding signal [1]: 2.05 z-score | binding signal (GST-Dm-Relish): 2.77 z-score | binding signal (GST-Aq-NF-kB): 2.09 z-score

CCGATTAACATCAGAAAATGCCCTGATGTTAATCGGGTCTTGATTCGCTTGACGCTGCTG
binding signal (GST-Ap-NF-kB RHD): 1.93 z-score | binding signal [1]: 2.33 z-score | binding signal (GST-Dm-Relish): 2.42 z-score | binding signal (GST-Aq-NF-kB): 3.47 z-score

CCGATTAACATCAGGACTATCCCTGATGTTAATCGGGTCTTGATTCGCTTGACGCTGCTG
binding signal (GST-Ap-NF-kB RHD): 1.82 z-score | binding signal [1]: 2.61 z-score | binding signal (GST-Dm-Relish): 1.48 z-score | binding signal (GST-Aq-NF-kB): 5.97 z-score

CCGATTAACATCAAGAAATTACCTGATGTTAATCGGGTCTTGATTCGCTTGACGCTGCTG
binding signal (GST-Ap-NF-kB RHD): 1.26 z-score | binding signal [1]: 2.74 z-score | binding signal (GST-Dm-Relish): 3.19 z-score | binding signal (GST-Aq-NF-kB): 2.27 z-score

CCGATTAACATCAGGAGAATCCCTGATGTTAATCGGGTCTTGATTCGCTTGACGCTGCTG
binding signal (GST-Ap-NF-kB RHD): 2.6 z-score | binding signal [1]: 3.24 z-score | binding signal (GST-Dm-Relish): 4.39 z-score | binding signal (GST-Aq-NF-kB): 5.52 z-score

CCGATTAACATCAATGGGATTCCTGATGTTAATCGGGTCTTGATTCGCTTGACGCTGCTG
binding signal (GST-Ap-NF-kB RHD): 1.54 z-score | binding signal [1]: 1.13 z-score | binding signal (GST-Dm-Relish): 7.4 z-score | binding signal (GST-Aq-NF-kB): 1.65 z-score

CCGATTAACATCACGGTACTTCCTGATGTTAATCGGGTCTTGATTCGCTTGACGCTGCTG
binding signal (GST-Ap-NF-kB RHD): 2.38 z-score | binding signal [1]: 2.66 z-score | binding signal (GST-Dm-Relish): 7.59 z-score | binding signal (GST-Aq-NF-kB): 2.93 z-score
